Source: PubChem BioAssay AID1645870 (National Center for Advancing Translational Sciences (NCATS), 2021)
Values joined by “and” are separate entries in the source; they are usually repeats but may differ in a detail not shown here. Equal entries are not always repeated. Out of some 59,000 compounds screened, about 1,500 (2.5%) were called active. Roughly 10% stayed inconclusive and do not appear here. Calls follow the shape of the dose curve; as a rule, active = well fitted inhibition curve with a large enough effect; inconclusive = small, poorly fitted or top-dose-only effect; inactive = flat fitted curve, though single readings scatter. Shown is part of a subset that was picked to be rich in actives. Some structures have more than one record in an assay (separate samples or runs), and their calls can disagree.

The compounds below were run against N-terminal Xaa-Pro-Lys N-methyltransferase 1 (Homo sapiens) (UniProt Q9BV86) (assay: Primary qHTS for Inhibitors of N-terminal methyltransferase 1 (NTMT1): MTaseGlo Assay). Details: NTMT1 MTase-Glo SAH luminescence, purified enzyme; series mostly up to 114 µM; activity change, negative = inhibition: at the top concentration.
Chain of N-terminal Xaa-Pro-Lys N-methyltransferase 1 (Homo sapiens) (Q9BV86 whole entry, looked up): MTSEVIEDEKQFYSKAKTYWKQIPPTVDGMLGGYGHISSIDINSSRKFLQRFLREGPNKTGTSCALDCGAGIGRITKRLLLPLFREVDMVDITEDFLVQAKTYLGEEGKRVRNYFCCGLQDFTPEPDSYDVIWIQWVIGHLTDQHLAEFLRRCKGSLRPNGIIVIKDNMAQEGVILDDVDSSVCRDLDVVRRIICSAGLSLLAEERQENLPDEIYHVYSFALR
Also: nearly all actives have a fitted effect of over 65% in size.
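For activity change, negative = inhibition in this document: plate controls were DMSO vehicle for no effect and no enzyme for full effect.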
Potency is read from the fitted curve at half-maximal effect.

Row | SMILES | Potency | activity change, negative = inhibition
1 | Cc1ccc(C(=O)Nc2ccc(S(=O)(=O)Nc3nccs3)cc2)cc1C |  | -14.7% (inactive)
2 | CCCN1CCN(CCCNC(=O)c2ccc3nc(Cc4ccccc4)oc3c2)CC1 |  | 1.05% (inactive)
3 | Cc1ccccc1-c1ccc(NC(=O)c2cccs2)cn1 |  | -4.12% (inactive)
4 | CCOC(=O)c1c(CNCc2ccccc2F)c2sc(C)cc2n1C |  | -4.22% (inactive)
5 | COc1ccc(C[C@H](C(=O)O)N2C(=O)c3ccc(C(=O)O)cc3C2=O)cc1 |  | 0.148% [at 57.5 µM] (inactive)
6 | Cc1cc(Nc2cc(CN3CCOCC3)c3nc(C)c(Cc4ccc(Cl)cc4F)n3n2)n[nH]1 | 30.4 µM (active) and 7.08 µM (active) and 11.2 µM (active) | 
7 | C[C@H](NC(=O)c1c(N)nn2cccnc12)c1cc2cccc(C#Cc3cnn(C)c3)c2c(=O)n1-c1ccccc1 |  | 8.45% [at 57.5 µM] (inactive)
8 | CCOc1ccccc1C(=O)Nc1ccc(S(=O)(=O)N2CCCCC2c2cccnc2)cc1 (stereo not drawn) | 79.4 µM (active) | 
9 | COC(=O)c1cccc(Cn2nnc3sc4c(c3c2=O)CCC(C(C)(C)C)C4)c1 (stereo not drawn) |  | 7.12% (inactive)
10 | O=C(Nc1ccc(Cl)c(Cl)c1)Nc1nnc(C2CCCCC2)s1 |  | 4.94% (inactive)
11 | NNc1nnc(NN)c2ccccc12 | 22.4 µM (active) | 
12 | Oc1ccccc1-c1nc2ccc(Cl)cn2c1Nc1ccc2c(c1)OCCO2 |  | 8.59% (inactive)
13 | CCCn1c(-c2ccc(F)cc2)nc2c(NCC3CCCN3CC)nc(C)nc21 (stereo not drawn) |  | -15.7% (inactive)
14 | O=C1CC(c2c[nH]c3ccc(F)cc23)C(=O)N1 (stereo not drawn) |  | 7.14% (inactive)
15 | CN1C(=O)[C@@H](NC(=O)c2n[nH]c(Cc3ccccc3)n2)COc2ccccc21 |  | 19.5% (inactive)
16 | O=C(NCCc1nc2ccccc2n1CCOc1cccc(Br)c1)C1CCCCC1 |  | -15.1% [at 57.5 µM] (inactive)
17 | O=C1CCc2cc(S(=O)(=O)Nc3cccc(Oc4ccccc4)c3)ccc2N1 |  | -1.41% (inactive)
18 | O=C(Nc1nc2c(s1)CCCC2)c1ccccc1F | 35.5 µM (active) | 
19 | Oc1c(Cl)cc(Cl)c(Cl)c1Cc1c(O)c(Cl)cc(Cl)c1Cl | 31.6 µM (active) | 
20 | Cc1cccc(N2CCN(C(=O)c3cc4c(=O)oc5ccccc5c4s3)CC2C)c1 (stereo not drawn) |  | 1.45% (inactive)
21 | O=C(Cc1ccc(Cl)c(Cl)c1)Nc1ccc([S+](=O)([O-])Nc2cccc([N+](=O)[O-])c2)cc1 |  | 5.18% (inactive)
22 | CCNC(=O)C#Cc1ccc2c(C(=Nc3ccc(CN(C)C)cc3)c3ccccc3)c(O)[nH]c2c1 | 31.6 µM (active) | 
23 | COc1cccc(C2c3c(ncn(-c4cccc(Br)c4)c3=N)Oc3ccc4ccccc4c32)c1 (stereo not drawn) |  | 6.03% (inactive)

Row | SMILES | Potency | activity change, negative = inhibition
24 | Nc1ccc(C(=O)Nc2ccccc2N)cc1 |  | -9.88% [at 57.5 µM] (inactive)
25 | COc1ccc(C2Nc3ccccc3C(=O)N2Cc2ccccc2)cc1COc1ccc(C(N)=O)cc1 (stereo not drawn) |  | 16% [at 57.5 µM] (inactive)
26 | O=S(=O)(Nc1cccc2ccccc12)c1ccc(NCc2ccc(Br)cc2O)cc1 |  | -10.4% (inactive)
27 | O=C(Nc1ccc([S+](=O)([O-])Nc2nccs2)cc1)c1ccn[nH]1 |  | 0.211% [at 57.5 µM] (inactive)
28 | COc1ccc(NC(=O)c2cnn3c(C)cc(C)nc23)cc1OC |  | -0.855% (inactive)
29 | FC(F)(F)c1cc(Cl)cc(-c2ccc(CNc3nc(-c4ccccc4C(F)(F)F)nc4ccccc34)cc2)c1 |  | 19.9% (inactive)
30 | COc1ccc(C2Nc3ccccc3C(=O)N2Cc2ccc(Cl)cc2)cc1COc1ccc(NC(C)=O)cc1 (stereo not drawn) |  | 32.5% (inactive)
31 | COCC1CCCN(C(=O)CC(c2ccc3c(c2)OCO3)c2c(O)cc(OC)cc2OC)C1 (stereo not drawn) |  | 8.9% [at 228 µM] (inactive)
32 | Cc1sc(NC(=O)Cc2ccc3c(c2)OCO3)nc1-c1ccc2c(c1)CCN2 |  | 4.99% (inactive)
33 | Cc1cc(Nc2cc(C)c(C#N)c(NC(C)CCCC(C)(C)O)n2)n[nH]1 (stereo not drawn) |  | -16.6% (inactive)
34 | CC(C)c1ccccc1-c1nc(NCc2ccc(-c3cccnc3)cc2)c2occc2n1 |  | 6.29% (inactive)
35 | C(#Cc1cccs1)c1cccnc1 |  | 7.74% [at 57.5 µM] (inactive)
36 | Fc1cc(Nc2nc(-c3ccncc3)nc3ccccc23)ccc1-n1cncn1 | inactive | 
37 | CC(C)c1ccc2c(c1)c(SC(C)(C)C)c(CC(C)(C)C(=O)O)n2Cc1ccc(Cl)cc1 | inactive and 79.4 µM (active) | 
38 | Cc1cc(C2N=C(Nc3nc4ccccc4o3)NC3=C2C(=O)CCC3)n[nH]1 (stereo not drawn) |  | -1.79% (inactive)
39 | Nc1ncnc2c1c(I)cn2[C@@H]1C[C@H](N)[C@@H](O)[C@H]1O | 2.51 µM (active) | 
40 | Cc1ccc(N[S+](=O)([O-])c2cc3c(cc2N[C@@H](C)CO)NC(=O)CC3)cc1N[C@@H](C)CO |  | -11.2% (inactive)
41 | NS(=O)(=O)c1ccc(NC(=O)C(=O)Nc2ccc3nc4n(c(=O)c3c2)CCCCC4)cc1 |  | -7.26% (inactive)
42 | Cc1cc(C)n2ncc(C(=O)Nc3cccc(C#N)c3)c2n1 |  | 2.61% [at 29.8 µM] (inactive)
43 | O=C(Nc1ccc2ccccc2c1)Nc1nnc(-c2ccc(O)cc2)s1 |  | 2.75% (inactive)
44 | CCN(CC)CCNC(=O)c1c(C)[nH]c(C=C2C(=O)Nc3ccc(F)cc32)c1C | 44.1 µM (active) | 
45 | Cc1ccccc1NC(=O)c1c(NC(=O)c2ccccc2F)sc2c1CCC(C)C2 (stereo not drawn) |  | 22.5% (inactive)
46 | CCC(C(=O)Nc1cccc(Cl)c1C)n1nc(-c2ccc(C)cc2)ccc1=O (stereo not drawn) | 79.4 µM (active) | 

Row | SMILES | Potency | activity change, negative = inhibition
47 | O=C(CNC(=O)c1ccc(Cl)c(C(F)(F)F)c1)OC(C(=O)Nc1cc(C(F)(F)F)ccc1Cl)c1ccccc1 (stereo not drawn) |  | 6.81% (inactive)
48 | CCN(CC)CCNc1ncnc2c1cnn2-c1cc(Cl)ccc1C |  | -7.62% (inactive)
49 | Nc1ccccc1N | 22.4 µM (active) | 
50 | O=C(Nc1ccc(Cl)c(Cl)c1)Nc1nnc(-c2ccc(F)cc2)s1 |  | 2.77% [at 57.5 µM] (inactive)
51 | Cc1ccc(-c2ccc(=O)n(CCNC(C)c3ccco3)n2)cc1 (stereo not drawn) |  | -3.03% (inactive)
52 | N#Cc1ccc(OC2=NS(=O)(=O)c3ccccc32)cc1 |  | 11.6% (inactive)
53 | CC(=O)Oc1ccccc1C(=O)Nc1ncc([N+](=O)[O-])s1 | 25.1 µM (active) | 
54 | CCc1ccc(CNC(=O)c2cc3c(=O)n(CC)c4ccccc4c3s2)cc1 |  | -6.25% (inactive)
55 | CCN(CCCNC(=O)Cn1ncc2c3ccccc3n(C)c2c1=O)Cc1ccccc1 |  | 4.28% (inactive)
56 | CCc1ccc(-c2nn3c(C)nnc3s2)cc1NC(=O)c1ccc(-c2cccc(Cl)c2)o1 | inactive | 
57 | COc1cc2c(cc1OC)CN(CCc1ccc(-n3nnc(-c4cc(OC)c(OC)cc4NC(=O)c4cc(=O)c5ccccc5o4)n3)cc1)CC2 |  | -7.78% [at 1.07 µM] (inactive)
58 | CC(C)c1ccccc1SC1=NS(=O)(=O)c2ccccc21 |  | -1.75% (inactive)
59 | COc1cccc(C(=O)Nc2nnc(S(=O)(=O)N3CCOCC3)s2)c1 |  | 9.65% (inactive)
60 | Cc1ccc(Nc2c(-c3ccc(C)s3)nc3ccccn23)cc1 |  | 0.942% (inactive)
61 | COc1cccc(CNc2ccc(S(=O)(=O)Nc3cccs3)cc2)c1O |  | -9.49% [at 29.8 µM] (inactive)
62 | COC(=O)c1ccc(NC(=O)c2cc(-c3ccc(C)c(C)c3)nc3ccccc23)cc1 |  | 4.26% (inactive)
63 | CCCCc1nn2c(=O)cc(COC(=O)c3cccc(NC(=O)COc4ccccc4)c3)nc2s1 |  | 12.9% (inactive)
64 | COc1cc(Nc2ncc(F)c(Nc3ccc4c(n3)NC(=O)C(C)(C)O4)n2)cc(OC)c1OC | inactive and 1.52 µM (active) | 
65 | Cc1cn([C@H]2C[C@H](N[S+](=O)([O-])Cc3ccc(Cl)cc3)[C@@H](CO)O2)c(=O)[nH]c1=O |  | 1.89% (inactive)
66 | CCOc1ccc(NC(=O)c2c(NC(=O)Cc3ccccc3)sc3c2CCCCC3)cc1 | 44.7 µM (active) | 
67 | Cc1ccc(OCCn2c(CCNC(=O)c3ccccc3C(F)(F)F)nc3ccccc32)cc1 |  | 7.93% (inactive)
68 | Cc1nn2c(=O)cc(COC(=O)c3cccc(NC(=O)COc4ccccc4Cl)c3)nc2s1 |  | -5.59% (inactive)
